Experimental data from PubChem BioAssay.
Active and inactive are the calls of the source.

Experiments:
[1] = small molecules captured by biotinylated probe aFSTL3 – biochemical, small-molecule microarray, fluorescence 635/667, stem cell growth factor project, primary screen (AID 1064); conditions: higher = more signal;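 note: measures binding of the biotinylated anti-FSTL3 antibody to printed compounds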
[2] = binders from COS7 lysate, DM2A8 probe, primary screen, torsin A project, cell lysate, small-molecule microarray, fluorescence 635/667 (AID 1065); conditions: higher = more signal, COS7 lysate expressing mutant human TOR1A
[3] = small molecules captured by biotinylated probe aFGF2 – biochemical, small-molecule microarray, fluorescence 635/667, stem cell growth factor project, primary screen (AID 1067); conditions: higher = more signal;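 note: measures binding of biotinylated aFGF2 protein to printed compounds on slides; z-score merges feature fluorescence and signal-to-noise across triplicate slides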
[4] = small molecules captured by biotinylated probe aFGF10 – biochemical, small-molecule microarray, fluorescence 635/667, stem cell growth factor project, primary screen (AID 1071); conditions: higher = more signal;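 note: score merges 667 nm spot intensity and signal to noise from triplicate slides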
[5] = biological target: Neurogenic locus notch homolog protein 2 (Homo sapiens) (UniProt Q04721); experiment: small molecules binding Notch2 protein – biochemical, small-molecule microarray, 635 nm fluorescence, stem cell growth factors, primary screen (AID 1073); conditions: higher = more signal
[6] = biological target: Pro-neuregulin-1, membrane-bound isoform (Homo sapiens) (UniProt Q02297); experiment: small molecules binding neuregulin-1 protein – biochemical, small-molecule microarray, fluorescence 635/667, psychiatric disease protein project, primary screen (AID 1075); conditions: NRG1 binding, 635 nm fluorescence, higher = more signal;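 note: score combines 667 nm spot fluorescence with signal to noise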
[7] = tested on: Neuregulin-1 EGF-like domain; experiment: small molecules binding NRG1 EGF domain – biochemical, small-molecule microarray, 635 nm fluorescence, primary screen (AID 1081); conditions: higher = more signal;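 note: binding of the protein to compounds printed on small-molecule microarray slides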
[8] = FRG1 expression reporter modulators in myotubes – cell-based, C2C12 myotubes, firefly/Renilla luciferase, luminescence, FRG1 inhibition for FSHD, primary screen (AID 1084); conditions: FRG1 promoter luciferase, higher = more signal, called active from +8 up or from −8 down
[9] = small molecules captured by biotinylated probe aFST – biochemical, small-molecule microarray, fluorescence 635/667, stem cell growth factor project, primary screen (AID 1086); conditions: higher = more signal;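 note: score merges 667 nm fluorescence with signal-to-noise of each printed compound spot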
[10] = binders of probe aHhip on microarray, primary screen, stem cell growth factor project, biochemical, small-molecule microarray, fluorescence 635/667 (AID 1087); conditions: higher = more signal;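 note: score merges spot fluorescence at 667nm with spot signal to noise ratio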

Neurogenic locus notch homolog protein 2 (Homo sapiens), sequence (Q04721 whole entry, looked up, canonical isoform): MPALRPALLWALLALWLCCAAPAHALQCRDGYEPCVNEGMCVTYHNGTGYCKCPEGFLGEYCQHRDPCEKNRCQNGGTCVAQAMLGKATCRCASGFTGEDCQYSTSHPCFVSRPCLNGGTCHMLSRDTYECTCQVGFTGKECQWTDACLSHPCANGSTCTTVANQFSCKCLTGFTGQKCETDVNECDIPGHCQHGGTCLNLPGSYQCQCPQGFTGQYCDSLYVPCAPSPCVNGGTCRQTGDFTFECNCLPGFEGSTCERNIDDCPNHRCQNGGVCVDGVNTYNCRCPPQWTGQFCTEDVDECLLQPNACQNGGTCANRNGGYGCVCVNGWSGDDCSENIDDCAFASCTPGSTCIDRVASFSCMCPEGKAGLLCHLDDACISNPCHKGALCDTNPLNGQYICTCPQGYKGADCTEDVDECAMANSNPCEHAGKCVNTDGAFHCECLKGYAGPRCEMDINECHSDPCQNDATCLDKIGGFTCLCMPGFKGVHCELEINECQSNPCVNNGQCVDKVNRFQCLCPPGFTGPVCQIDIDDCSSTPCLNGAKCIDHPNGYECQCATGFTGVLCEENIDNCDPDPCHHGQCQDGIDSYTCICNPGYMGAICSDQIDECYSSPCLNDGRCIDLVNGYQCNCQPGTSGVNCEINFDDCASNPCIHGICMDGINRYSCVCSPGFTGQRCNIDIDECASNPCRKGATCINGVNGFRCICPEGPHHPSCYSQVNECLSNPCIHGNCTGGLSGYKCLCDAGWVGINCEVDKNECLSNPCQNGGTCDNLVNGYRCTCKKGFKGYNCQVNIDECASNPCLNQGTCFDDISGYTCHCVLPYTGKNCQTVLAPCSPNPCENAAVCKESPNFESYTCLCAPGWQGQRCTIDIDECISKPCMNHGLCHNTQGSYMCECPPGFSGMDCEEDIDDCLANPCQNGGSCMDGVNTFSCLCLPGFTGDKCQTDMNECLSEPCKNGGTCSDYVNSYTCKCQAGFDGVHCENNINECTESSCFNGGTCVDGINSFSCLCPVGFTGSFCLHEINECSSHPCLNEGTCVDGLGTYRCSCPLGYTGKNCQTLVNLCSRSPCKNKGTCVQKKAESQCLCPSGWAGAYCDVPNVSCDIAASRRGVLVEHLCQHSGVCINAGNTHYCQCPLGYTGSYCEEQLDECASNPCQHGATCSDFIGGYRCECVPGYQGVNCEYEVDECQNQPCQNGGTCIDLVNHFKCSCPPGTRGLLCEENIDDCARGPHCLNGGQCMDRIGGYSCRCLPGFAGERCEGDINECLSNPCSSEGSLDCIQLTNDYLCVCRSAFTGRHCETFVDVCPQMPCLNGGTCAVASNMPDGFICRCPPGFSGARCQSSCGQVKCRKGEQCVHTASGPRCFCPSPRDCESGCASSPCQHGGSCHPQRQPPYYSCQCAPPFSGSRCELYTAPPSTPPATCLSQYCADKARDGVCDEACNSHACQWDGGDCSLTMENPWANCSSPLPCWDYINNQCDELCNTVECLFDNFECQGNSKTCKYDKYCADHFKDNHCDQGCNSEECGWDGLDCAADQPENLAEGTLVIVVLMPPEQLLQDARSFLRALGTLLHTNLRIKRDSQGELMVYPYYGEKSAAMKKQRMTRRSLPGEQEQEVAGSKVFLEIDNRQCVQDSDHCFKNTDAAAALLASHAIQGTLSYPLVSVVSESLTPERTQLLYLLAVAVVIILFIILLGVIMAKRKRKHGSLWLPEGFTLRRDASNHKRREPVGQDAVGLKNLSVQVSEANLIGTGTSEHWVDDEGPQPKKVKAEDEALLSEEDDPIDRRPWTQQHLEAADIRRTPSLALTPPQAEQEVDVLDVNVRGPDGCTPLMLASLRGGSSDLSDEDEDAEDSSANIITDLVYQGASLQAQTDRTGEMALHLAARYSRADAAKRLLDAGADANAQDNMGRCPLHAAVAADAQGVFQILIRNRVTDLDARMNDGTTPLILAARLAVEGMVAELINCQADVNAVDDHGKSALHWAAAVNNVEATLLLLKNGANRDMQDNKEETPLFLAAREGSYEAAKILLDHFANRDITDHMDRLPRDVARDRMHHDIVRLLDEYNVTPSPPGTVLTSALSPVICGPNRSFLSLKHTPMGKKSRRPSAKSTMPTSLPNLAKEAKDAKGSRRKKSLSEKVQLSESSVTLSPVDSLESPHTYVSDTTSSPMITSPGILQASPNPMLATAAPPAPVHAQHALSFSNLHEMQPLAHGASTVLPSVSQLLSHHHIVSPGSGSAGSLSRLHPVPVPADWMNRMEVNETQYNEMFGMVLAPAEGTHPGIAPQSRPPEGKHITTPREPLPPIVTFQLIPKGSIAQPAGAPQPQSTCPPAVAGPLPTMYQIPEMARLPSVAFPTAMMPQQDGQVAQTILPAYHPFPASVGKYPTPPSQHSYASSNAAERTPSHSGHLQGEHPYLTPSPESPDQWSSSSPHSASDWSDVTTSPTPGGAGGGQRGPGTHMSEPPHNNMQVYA
Pro-neuregulin-1, membrane-bound isoform (Homo sapiens), sequence (Q02297 whole entry, looked up, the tested form may be a part, canonical isoform): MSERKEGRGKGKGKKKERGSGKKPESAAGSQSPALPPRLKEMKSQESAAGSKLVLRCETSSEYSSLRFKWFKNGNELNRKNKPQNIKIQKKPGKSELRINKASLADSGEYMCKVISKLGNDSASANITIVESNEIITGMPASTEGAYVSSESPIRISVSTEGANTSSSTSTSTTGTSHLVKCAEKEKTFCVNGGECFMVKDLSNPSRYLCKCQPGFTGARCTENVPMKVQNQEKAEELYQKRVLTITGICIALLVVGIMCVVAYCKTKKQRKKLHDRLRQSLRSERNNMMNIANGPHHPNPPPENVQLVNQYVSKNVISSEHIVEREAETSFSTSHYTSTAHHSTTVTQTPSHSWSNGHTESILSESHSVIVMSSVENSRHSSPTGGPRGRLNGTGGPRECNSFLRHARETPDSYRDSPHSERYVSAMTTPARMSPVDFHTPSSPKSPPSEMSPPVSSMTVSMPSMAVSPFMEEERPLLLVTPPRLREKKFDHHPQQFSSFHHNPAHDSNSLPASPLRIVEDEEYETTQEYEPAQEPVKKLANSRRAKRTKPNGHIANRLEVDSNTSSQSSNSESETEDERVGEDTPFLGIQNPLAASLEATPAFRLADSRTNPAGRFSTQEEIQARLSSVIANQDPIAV

| Structure (SMILES) | composite z-score [1] | composite z-score [2] | composite z-score [3] | composite z-score [4] | composite z-score [5] | composite z-score [6] | composite z-score [7] | z-score [8] | composite z-score [9] | composite z-score [10] |
| --- | --- | --- | --- | --- | --- | --- | --- | --- | --- | --- |
| COc1ccc([Si](C)(C)[C@@H]2[C@@H](CC(=O)N3CCC[C@H]3CO)O[C@]3(C(=O)N(c4ccccc4)c4ccccc43)[C@H]2C)cc1 | -0.527 | 0.411 | -0.122 | 0.713 | 0.907 | 0.0499 | 1.11 | -1.24 (inactive) | 0.552 | 0.21 |
| Cc1nc2cc(Br)ccc2c(=O)o1 | -0.296 | -0.185 | -0.158 | 0.497 | 1.1 | 0.226 | 0.861 | 0.845 (inactive) | 1.04 | 0.0383 |
| O=C1NC(=O)C2C1C=CC(C(O)c1cccs1)N2Nc1ccc(Cl)cc1Cl (stereo not given) | 0.709 | -0.232 | -0.0647 | 0.0409 | -0.0246 | 1.25 | 1.14 | 0.224 (inactive) | 0.0983 | -0.191 |
| O=C1O[C@H](c2ccccc2)[C@H](c2ccccc2)N2[C@H]1[C@@H](C(=O)N1CCCCCCC1)[C@]1(C(=O)Nc3ccc(C#CC4=CCCCC4)cc31)[C@H]2c1ccc(OCCO)cc1 | 3.55 | 2.01 | 0.917 | 0.965 | 1.6 | 2.38 | 1.3 | 0.677 (inactive) | 3.36 | 3.42 |
| CC1(C)C2C=C(C(O)C3C=CC4C(=O)NC(=O)C4N3Nc3ccc(Cl)cc3Cl)C[C@@H]1C2 (stereo not given in full) | 1.16 | 0.877 | 0.0474 | 0.519 | 1.59 | 1.5 | 0.867 | -0.505 (inactive) | 1.29 | -0.104 |
| COc1cc(Br)cc(C(O)C2C=CC3C(=O)N(C)C(=O)C3N2N2CCCCC2)c1OC (stereo not given) | 0.0974 | -1.02 | -0.053 | -0.207 | 0.224 | 0.818 | 1.31 | 0.876 (inactive) | 0.347 | 0.0677 |
| COCCOC(=O)N1C(=O)[C@@]2(c3cc(C#CCC(C(=O)OC)C(=O)OC)ccc31)[C@H](C(=O)Nc1nc3ccccc3s1)[C@H]1C(=O)O[C@H](c3ccccc3)[C@H](c3ccccc3)N1[C@@H]2c1ccccc1OCCO | 0.0949 | 0.684 | 0.0821 | 0.807 | 1.49 | 1.48 | 1.24 | 2.19 (inactive) | 0.0716 | 0.0873 |
| NC(=O)NCC#Cc1ccc2c(c1)[C@]1(C(=O)N2)[C@H](c2ccc(O)cc2)N2[C@H](c3ccccc3)[C@H](c3ccccc3)OC(=O)[C@H]2[C@@H]1C(=O)O | 0.741 | -0.935 | -0.176 | -0.225 | -0.897 | 1.08 | -0.224 | 0.473 (inactive) | -0.0113 | -0.457 |
| CCCCC(CC)C(O)C1C=CC2C(=O)N(Cc3ccccc3)C(=O)C2N1n1cnnc1 (stereo not given) | 0.168 | -0.367 | -0.0305 | 0.175 | 0.0048 | -0.343 | 1.1 | -0.302 (inactive) | 0.246 | -0.199 |
| CC(C)(C)OC(=O)CC[C@]1(C(=O)N2CCOCC2)N=C(c2ccc(OCCCO)cc2)O[C@H]1c1ccccc1N=[N+]=[N-] | 0.594 | 0.838 | 0.0376 | 0.402 | 1.48 | 1.63 | 1.28 | 1.71 (inactive) | 1.06 | 0.0515 |
| CC(C)CNC(=O)[C@@]1(Cc2ccccc2I)c2ccccc2C(=O)N(C2CCCCC2)[C@H]1c1ccc(CO)cc1 | 0.654 | 1.26 | 0.162 | 0.685 | 0.142 | 0.925 | 1.05 | -3.41 (inactive) | 0.481 | 0.702 |
| CC(C)C(=C=CC[C@@H](O)c1ccc(OCCO)cc1)C[C@@H](O)COCc1ccccc1 | -0.342 | 0.3 | -0.085 | -0.376 | -0.0534 | -0.849 | 0.449 | -1.74 (inactive) | -0.0716 | -0.0994 |
| Oc1ccc2cc[n+](Cc3sc4ccccc4c3Cl)cc2c1 | 0.997 | -0.466 | -0.0976 | -0.299 | -0.308 | -0.159 | 1.64 | 1.7 (inactive) | 0.031 | 0.16 |
| COCCOC(=O)N1C(=O)[C@@]2(c3ccccc31)[C@H](C(=O)N1CCc3cc(OC)c(OC)cc3C1)[C@H]1C(=O)O[C@H](c3ccccc3)[C@H](c3ccccc3)N1[C@@H]2c1ccc(OCCO)cc1 | 0.249 | 0.977 | -0.279 | 0.509 | 0.832 | 0.0602 | 1.21 | -1.98 (inactive) | 0.412 | -0.0085 |
| O=C(N1CCCCC1)[C@]1(Cc2ccccc2)N=C(c2ccc(OCCCO)cc2)O[C@@H]1c1ccccc1 | 0.542 | 0.0149 | -0.0183 | 0.541 | 1.51 | 1.03 | 0.884 | -0.636 (inactive) | 0.979 | 0.289 |
| COC(=O)[C@@]1(Cc2ccc(F)cc2)[C@H]2c3cc(C(=O)N4CCCC4)n(Cc4ccc(S(C)(=O)=O)cc4)c3C[C@H]2CN1C(=O)c1ccccc1 | 0.635 | -0.266 | 0.29 | 0.983 | 1.55 | 1.88 | 0.859 | -0.205 (inactive) | 2.09 | -0.0169 |
